A selection: hits, their analogues and other compounds. The true share with any hit is near 10%.
ALDH1A1 inh: inhibitors of human aldehyde dehydrogenase 1A1; P00352; Purified ALDH1A1, NADH fluorescence, propionaldehyde substrate; Potency, µM (titrated, usually from 75.3 µM), for inactives: at the highest dose activity, negative = inhibition, usual class: inhibitors; 7.3% of 220,000 active;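 further: potency means the concentration at half of the fitted maximal effect; plate controls were no enzyme wells and a reference inhibitor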
Target sequence (P00352 whole entry, looked up): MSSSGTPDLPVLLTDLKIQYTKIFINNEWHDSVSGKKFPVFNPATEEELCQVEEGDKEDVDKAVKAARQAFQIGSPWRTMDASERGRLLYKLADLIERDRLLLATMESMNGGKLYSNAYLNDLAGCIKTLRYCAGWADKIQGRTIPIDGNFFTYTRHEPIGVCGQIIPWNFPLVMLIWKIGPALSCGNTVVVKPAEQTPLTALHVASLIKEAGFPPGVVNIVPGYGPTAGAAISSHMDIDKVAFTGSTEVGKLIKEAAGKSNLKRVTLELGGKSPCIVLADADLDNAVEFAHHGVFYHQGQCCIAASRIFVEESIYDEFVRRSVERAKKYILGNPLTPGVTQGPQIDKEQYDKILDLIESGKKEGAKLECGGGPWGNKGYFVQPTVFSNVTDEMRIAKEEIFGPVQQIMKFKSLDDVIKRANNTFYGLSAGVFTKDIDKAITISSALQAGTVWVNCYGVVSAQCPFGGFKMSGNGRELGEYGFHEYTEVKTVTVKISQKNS
Lamin A splicing: modulators of lamin A splicing; HeLa LMNA splicing GFP/RFP minigene ratio, 48 h; Potency, µM (titrated, usually from 46.1 µM), for inactives: at the highest dose ratio change, negative = inhibition, most hits filed as inhibitors; 0.01% of 200,000 active; active means well fitted inhibition curve with a large enough effect in the signal ratio, with a control signal flat, not every such curve was filed as active; inconclusive means small, poorly fitted or top-dose-only effect, or effect the other way, or a change in a side signal; the % refers to the signal ratio; further: potency means the concentration at half of the fitted maximal effect
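S3 HeLa cells stably expressing lamin A-EGFP splicing minigene plus DsRed2, 600 cells/well, 48 h compound exposure at 37C. Laser-scanning cytometry; analysed as GFP (500-530 nm)/RFP (575-640 nm) total intensity ratio; 0.5% DMSO vehicle.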
PNC inhibitor: perinucleolar compartment assembly inhibition; 3.1% of 140,000 active; PC3M PTB-GFP, PNC prevalence imaging, 16 h; stronger effect = lower value; activity change (PNC), negative = inhibition, % at 10 µM;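 active means readout at or below -70, meaning at least 70% loss of cells showing the perinucleolar compartment, a nuclear body marking cancer cells; inconclusive means readout between -30 and a set limit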;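 further: plate controls were DMSO wells for no effect and camptothecin positive control wells for full effect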
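PC3M cells stably expressing PTB-GFP, 750–1000 cells/well, treated 16 h at 37 °C with compound (23 nl of library stock), in duplicate. After paraformaldehyde fixation and Hoechst stain, imaged at 20x; PNC prevalence scored by image analysis.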
HPGD block: inhibitors of human 15-hydroxyprostaglandin dehydrogenase (HPGD); purified HPGD, NADH fluorescence kinetic, PGE2 substrate; AID 894; 4.3% of 150,000 active; Potency, µM, inactives show at the top dose activity change, negative = inhibition, hits mostly inhibitors; further: potency means the concentration at half of the fitted maximal effect
Target sequence (P15428 whole entry, looked up): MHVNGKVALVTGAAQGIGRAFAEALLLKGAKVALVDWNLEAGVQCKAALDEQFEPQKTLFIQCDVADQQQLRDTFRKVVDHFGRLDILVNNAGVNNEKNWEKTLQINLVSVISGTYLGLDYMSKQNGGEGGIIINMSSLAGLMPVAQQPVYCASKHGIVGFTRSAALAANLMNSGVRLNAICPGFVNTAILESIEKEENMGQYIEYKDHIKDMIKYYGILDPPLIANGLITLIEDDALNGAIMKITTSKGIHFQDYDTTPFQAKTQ
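20 nM HPGD preincubated 15 min at room temperature with compound in 50 mM Tris-HCl pH 8, 0.01% Tween 20. Started with 1 mM NAD+ and 30 uM prostaglandin E2; NADH fluorescence (360/450 nm) read 5 times over 30-s intervals, last minus first.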
Luc counter: Kinase-Glo luciferase inhibition (counter-screen); 0.28% of 200,000 active; AID 1379; Potency, µM (series often up to 38.3 µM), inactives show top-dose activity change, negative = inhibition, usual class: inhibitors; Kinase-Glo luciferase, ATP luminescence, 8 min; active means well fitted inhibition curve with a large enough effect; inconclusive means small, poorly fitted or top-dose-only effect; further: potency means the concentration at half of the fitted maximal effect; nearly all actives have a fitted effect of over 60% in size
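Recombinant Kinase-Glo luciferase, 10 uM ATP (linear range), luciferin; imidazole pH 7.2 / KCl / MgCl2 / Tween / BSA buffer; 8 min RT; luminescence.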
An asterisk follows results filed as active; u = inconclusive; x = no result shown; [ ] = another dose, or the depositor's remark. Unless noted, the call rests on the fitted dose curve; in most records, active means well fitted inhibition curve with a large enough effect (not every such curve was filed as active); inconclusive means small, poorly fitted or top-dose-only effect, or another doubt; inactive means no such curve, though single readings can be large or run the other way. Unless noted, on the % scale 0 is the no-effect control and ±100 the full control effect.

SMILES	ALDH1A1 inh	Lamin A splicing	PNC inhibitor	HPGD block	Luc counter
CCNc1ncc2nc(-c3cc(F)cc(F)c3)c(=O)n(Cc3cccs3)c2n1	u	x	x	u	0.2%
N#Cc1cccc(NC(=O)N2CC[C@@]3(CCCN(C(=O)c4cccc(F)c4)C3)C2)c1	-3.7%	x	x	-7.9%	-0.9%
Cc1ccc(C(=O)NC(=S)NNC(=O)c2ccccc2[N+](=O)[O-])cc1	22.4µM*	u	25.2	39.8µM*	1.2%
COc1cc2c(cc1NC(=O)CSCC(=O)O)oc1ccccc12	u	-3.1%	-126.9*	u	-2.7%
Cc1csc(NC(=O)c2ccccc2O)n1	u	-10.4%	15.5	u	-7.5%
O=C(Cn1c(=O)n(Cc2ccco2)c(=O)c2cc(Cl)ccc21)NCC1CCCO1 (stereo not given)	25.1µM*	-7.8%	u	0.8%	1.8%
CCOC(=O)c1c(NC(=O)c2ccccc2Br)sc2c1CCc1ccccc1-2	u	-5.8%	34.1	14.1µM*	0.4%
CN(C)S(=O)(=O)c1ccc(C(=O)N2CCOCC2)cc1	6.5%	16.5%	-11.2	-8.1%	0.6%
CCOC(=O)CSc1nnc(CSc2nc3sc4c(c3c(=O)[nH]2)CCC4)n1C	-5.6%	2.5%	-6.8	8.91µM*	1.1%
CC1CCN(C(=O)CSc2nc3c(cnn3-c3ccccc3)c(=O)[nH]2)CC1	u	6.1%	11.1	u	3.7%
Cc1c(/C(O)=C2/C(=O)C(=O)N(Cc3cccnc3)C2c2ccccn2)cnn1-c1ccccc1 (stereo not given)	u	-6.1%[46 µM]	x	x	1.9%
C/C(CC(=O)Nc1ccc(OCc2ccccc2)cc1)=N\NC(=O)C(=O)Nc1ccc(C)c(Cl)c1	14.1µM*	13.8%	1.1	-13.0%	-6.3%
Cc1ccc(C(=O)c2sc3nsc(C)c3c2N)cc1	14.1µM*	12.7%	u	-27.4%	-4.5%
COc1ccc(C2SCCN2C(=S)Nc2cccc(Cl)c2)cc1 (stereo not given)	u	u	-101.9*	-12.3%	-1.6%
COc1cc(OC)c(N(C)C(=O)c2sc3nc4n(c(=O)c3c2C)CCCCC4)cc1Cl	x	6.3%[46 µM]	x	x	x
Cn1c(-c2ccccc2)cnc1SCc1nc2ccccc2c(=O)[nH]1	31.6µM*	-3.4%	-3.1	-20.9%	-15.3%
CCC(CC)C(=O)OCc1cc(=O)n2nc(C3CC3)sc2n1	x	-12.4%[46 µM]	x	x	x
CC(C)Cc1ccc(S(=O)(=O)NCc2nc3cccnc3n2Cc2ccccc2)cc1	x	-8.9%[46 µM]	x	x	x
O=C(Cc1ccc(F)cc1)NCCc1csc2nc(-c3ccccc3F)nn12	x	23.2%[46 µM]	x	x	x
O=C1CCC/C(=N/Nc2ccc(Cl)cc2)C1	1.58µM*	u	x	x	-4.8%
CC(=O)Nc1ccc(C(=O)Nc2cc(C(F)(F)F)ccc2-n2cnc3ccccc32)cc1	u	u	18.0	14.1µM*	3.1%
O=C(O)CCCSc1nc2ccccc2s1	-10.8%[13.5 µM]	x	x	-24.4%	-5.0%[7.66 µM]
C#CCCOC(=O)N1C2=NC(C(=O)OC)=C(C(=O)OC)[C@@H]3N(CC#CC)c4ccccc4[C@]23C[C@H]1C(=O)OC	6.6%[13.5 µM]	6.4%[9.22 µM]	x	-3.9%	-6.4%[7.66 µM]
COc1cc(/C=C(\NC(=O)c2ccccc2)C(=O)NCCO)c([N+](=O)[O-])cc1OC	-0.7%	-17.5%	-93.1*	-5.0%	0.2%
Cc1ccc(NC(=S)Nc2ccc3cn[nH]c3c2)c(C)c1	u	6.9%[46 µM]	x	x	-0.6%
SMILES	ALDH1A1 inh	Lamin A splicing	PNC inhibitor	HPGD block	Luc counter
COC(=O)C1CCN(c2csc3ccc(C)cc3c2=O)CC1	x	-1.9%[46 µM]	x	x	x
O=C(CNC(=S)N(Cc1ccccc1)Cc1cccnc1)NC1CCCCC1	12.6µM*	-5.4%	-20.4	-4.2%	-0.2%
CC(CCc1ccccc1)NS(=O)(=O)c1ccccc1 (stereo not given)	10µM*	5.0%	u	-10.6%	1.9%
CCCCCCCC#Cc1ccccc1/C=N/S(=O)C(C)(C)C (stereo not given)	21.4%[13.5 µM]	x	x	x	x
COc1cccc(-c2coc3ccc(Br)cc3c2=O)c1	6.7%	x	x	-5.3%	0.6%
CCOC(=O)NC1(Nc2ccc(Cl)cn2)Oc2ccccc2O1	12.6µM*	u	-19.9	-9.3%	2.7%
CCOc1ccccc1C(=O)N1CCC(n2nnc3cc(C(F)(F)F)ccc32)CC1	28.2µM*	-3.0%	-1.7	-3.9%	-4.1%
O=C(NCC(c1ccco1)S(=O)(=O)c1ccc(Cl)cc1)c1ccc(C(F)(F)F)cc1 (stereo not given)	x	-3.5%[46 µM]	x	x	x
Cn1c(=O)c2c(nc(Cc3ccccc3)n2CC(=O)O)n(C)c1=O	6.5%[13.5 µM]	x	x	-5.2%	-1.4%[7.66 µM]
CCOc1ccc(C(=O)N2CCCN(C(=O)c3ccc(OCC)cc3)CC2)cc1	-13.8%	-7.9%	-15.0	-8.8%	1.2%
COC(=O)COc1ccc(S(=O)(=O)NCc2ccco2)cc1Cl	3.7%	6.7%	-103.1*	-7.9%	2.6%
CCCC1CC(C)(C(=O)CSc2n[nH]c(-c3ccccc3)n2)OC1=O (stereo not given)	10µM*	-15.9%	-8.0	-29.7%	2.9%
O=C(Nc1ccc(F)cc1F)c1ccc(-n2cnnc2)cc1	x	-10.6%[46 µM]	x	x	x
COCCOC(=O)CSc1ncccc1-c1nc2cc(C)c(C)cc2[nH]1	u	9.5%[9.22 µM]	x	x	12.6µM*
CN(C(=O)c1cnc(N2CCN(c3ncccn3)CC2)c2ccccc12)c1ccc(Cl)cc1	8.8%	u	3.9	22.4µM*	-1.8%
COc1ccc(N2CCN(C(=O)c3ccc(NS(=O)(=O)c4cccc(F)c4)cc3)CC2)cc1	u	u	-28.4	-14.1%	4.4%
Cn1c(-c2sccc2OCc2ccc(Cl)cc2Cl)n[nH]c1=S	31.6µM*	9.4%[46 µM]	x	x	-2.1%
FC(F)(F)c1ccc(-c2noc(-c3ccccc3)c2I)cc1	2.4%	x	x	-0.6%	1.9%[39.9 µM]
CC(=O)Oc1ccc2c(c1)CCC1C2CC[C@@]2(C)C1CC(OC(C)=O)C2OC(C)=O (stereo not given in full)	2.0%	-3.3%	x	-13.0%	-2.4%
O=C(CN1CCN(C(=O)c2ccco2)CC1)Nc1ccccc1-c1ccccc1	6.31µM*	2.7%	u	-3.3%	-0.1%
Nc1cnn(Cc2ccccc2F)c1	14.1µM*	-11.8%[46 µM]	x	x	2.4%
CCOC(=O)c1ccc(N2Cc3cc(C)c(C)cc3C2)cc1O	5.9%	-11.7%	18.5	-14.0%	-0.6%
CC(C)(C)c1ccc(OCc2ccc(C(=O)N/N=C3\CC4CC=CC34)cc2)cc1 (stereo not given)	2.6%	u	-27.4	-19.0%	0.1%
CN1C(=O)/C(=N/OC(=O)c2ccccc2)c2ccccc21	u	11.3%	41.2	14.1µM*	-1.5%
COC(=O)CCC(=O)OC1(C)C(=O)C2=CN(Cc3ccccc3)C(c3ccc(OC)cc3)=CC2=C(Br)C1=O (stereo not given)	-14.5%[13.5 µM]	-5.1%[9.22 µM]	x	-3.1%	-1.4%[7.66 µM]
SMILES	ALDH1A1 inh	Lamin A splicing	PNC inhibitor	HPGD block	Luc counter
Cc1cc(N)c2ccccc2[n+]1CCCCCCCCCCCCCC[n+]1c(C)cc(N)c2ccccc21	u	u	x	17.2%	-5.7%
Cc1ccc(Cn2ccnc2SCC(=O)NCc2ccccc2)cc1	x	23.1%[46 µM]	x	x	x
COc1ccc(Oc2ncc3nc(-c4ccc(F)cc4)c(=O)n(CCC#N)c3n2)cc1	-2.6%	-6.4%	x	x	x
COC(=O)c1cc(=O)n(Cc2ccco2)c(=Nc2ccc(F)cc2)s1	11.2µM*	x	x	x	x
O=C(Nc1cccc(-c2cn3c(n2)SCC3)c1)c1ccc(Br)o1	15.8µM*	u	x	x	1.0%
CC1=C(C(=O)Nc2cccc(C(F)(F)F)c2)C(c2ccccn2)n2ncnc2N1 (stereo not given)	x	-2.6%[46 µM]	x	x	x
O=C(NC(=S)Nn1cnc2c(cnn2-c2ccccc2)c1=O)c1ccccc1	17.8µM*	-13.7%	u	-23.4%	-1.3%
CCCCCCn1c(SCC(=O)OC)nc2c1c(=O)[nH]c(=O)n2C	3.55µM*	-2.5%	-9.9	7.94µM*	-0.2%
CCOC(=O)N1CCC2(CC1)OC(=O)C(C)=C2C(=O)NCc1ccc(C)cc1	x	24.4%[46 µM]	x	x	x
